Inconclusive results are not listed. Entries that show only a call come without a potency. Calls of active or inactive are those of the source. Calls follow the shape of the dose curve; as a rule, active = well fitted inhibition curve with a large enough effect in the repeat runs; inconclusive = weak or mixed curves, or effect the other way; inactive = no such curve, though single readings can be large or run the other way.
Potency is read from the fitted curve at half-maximal effect.

The target of this experiment is Nuclear receptor ROR-gamma (Homo sapiens) (UniProt P51449). The experiment is described as follows: qHTS assay to identify small molecule antagonists of the retinoid-related orphan receptor gamma (ROR-gamma) signaling pathway (AID 1159521; also: nearly all actives have a fitted effect of over 50% in size). The note with it: Tet-on RORgamma CHO cells, RORE-luciferase, 16 h; series mostly up to 92.4 µM. An excerpt:
U.S. Tox21 Program National Center for Advancing Translational Sciences [NCATS] NIH Chemical Genomics Center [NCGC] U.S. Environmental Protection Agency [EPA] National Institutes of Environmental Health Sciences [NIEHS] National Toxicology Program [NTP] U.S. Food and Drug Administration [FDA] Tox21 Assay Overview: Nuclear steroid hormone receptors are involved in many biological processes including inflammatory responses, cell proliferation, and apoptosis. Environmental factors or compounds disrupting these nuclear receptor pathways and gene expression may promote susceptibility to immunotoxicants and autoimmune diseases. One important group of these expression factors are the retinoid-related orphan receptors. To assess compounds that may interfere with the retinoid-related orphan receptor gamma (ROR-gamma) transcription factor, a cell-based luciferase assay was used. The CHO cell-based assay utilizes a TET-inducible ROR expression factor and ROR response element-LUC reporter gene. Reporter gene activity was induced using Doxycycline Hyclate and measured after 16 hr incubation. Tet-on ROR gamma CHO cells were used to screen against the Tox21 10K compound library for ROR gamma antagonists by quantification of decreased reporter gene activity in terms of decreased luminescence.
Tox21 Assay Protocol Summary: Tet-on ROR gamma CHO cells were dispensed at 1,000 cells in 4 uL of culture medium per well into white wall/solid bottom 1536-well plates using a Multidrop Combi (Thermo Scientific, Waltham, MA) dispenser. Following incubation at 37 C and 5% CO2 for 4 hr, 23 nL of compounds dissolved in DMSO, positive controls or DMSO only were transferred by a Pintool station (Kalypsys, San Diego, CA) and after 2 hr incubation at 37 C, one ul of 1 uM (final concentration) of Doxycycline Hyclate was added to all the wells by using a Flying Reagent Dispenser (FRD) (Aurora Discovery, San Diego, CA). After 16 hr incubation at 37 C and 5% CO2, 5 uL of ONE-Glo reagent (Promega Corporation, Madison, WI) was added to each assay plate using FRD. After 30 min incubation at room temperature, luminescence was quantified on a ViewLux plate reader (Perkin Elmer, Waltham, MA).
Background: Quantitative high-throughput screening tests each substance at several concentrations.
For the compound `CCSC(=O)N(CC)CC`, the Potency entry is “inactive”. As for `C[C@H](CS)C(=O)N1CCC[C@H]1C(=O)O`, the entry is “inactive”.

On to `O=S(=O)(Cl)c1c(Cl)cccc1Cl`, for which the Potency entry is “inactive”. As to `CCCCCC`, the Potency entry was “inactive”. With `CC(C)C(O)C(C)(C)CO` (stereo not given), the Potency was 22.4 µM (active). As to `CCc1ccc(C)cc1`, the Potency result was “inactive”. In the case of `CCN(CC)c1ccc(C(=C2C=CC(=[N+](CC)CC)C=C2)c2ccc(S(=O)(=O)O)cc2S(=O)(=O)[O-])cc1`, the Potency was 12.2 µM (active).

Regarding `Oc1ccc2c(c1)Cc1ccccc1-2`, the Potency entry is “inactive”.

With `COc1ccc(-n2nc(C(F)F)cc2-c2ccc(S(C)=O)cc2)cc1` (stereo not given), the Potency entry was “inactive”. For `C=CC(=O)O`, the Potency entry is “inactive”.

For the compound `ClC1=C(Cl)C1(Cl)Cl`, the Potency entry is “inactive”. To `CCCCCCC(O)CCCCCCCCCCC(=O)OC` (stereo not given) belongs “inactive”. Regarding `CC(CN(CCN(CC(C)OCCO)CC(C)OCCO)CC(C)OCCO)OCCO` (stereo not given), the Potency result is “inactive”. As to `CC(CCc1ccc(O)cc1)NCCc1ccc(O)c(O)c1` (stereo not given), the Potency entry is “inactive”. In the case of `CCN(CC)CCOc1ccccc1C(=O)CCc1ccccc1`, the Potency result is “inactive”. Turning to `C=Cc1ccc(OC(C)=O)cc1`, the Potency entry was “inactive”. Regarding `CC12CC3CC(C)(C1)CC(N)(C3)C2`, the Potency entry is “inactive”. To `COc1cc(NS(=O)(=O)c2ccc(N)cc2)nc(C)n1` belongs “inactive”; to `CC(=O)OCC(=O)[C@@]1(OC(C)=O)[C@@H](C)C[C@H]2[C@@H]3C[C@H](F)C4=CC(=O)C=C[C@]4(C)[C@@]3(F)[C@@H](O)C[C@@]21C`, “inactive”. `CCCCCCCCCCCCCC(=O)OCC(O)CO` (stereo not given): the Potency result was “inactive”. As for `CNC1CCCN(c2c(F)cc3c(=O)c(C(=O)O)cn(C4CC4)c3c2OC)C1` (stereo not given), the Potency entry was “inactive”. As to `Cc1ccc(NC(=O)N(C)C)cc1NC(=O)N(C)C`, the Potency entry is “inactive”. Take `COc1ccc(C(=O)NCc2ccc(OCCN(C)C)cc2)cc1OC`: the Potency entry is “inactive”. As for `COc1ccc(/C=C/C(=O)c2ccc(OC)cc2OC)cc1`, the Potency result was “inactive”. For `O=C(O)CNC(=O)c1ccccc1I`, the Potency result was “inactive”.

Take `CCOC(=O)N1CCC(Nc2ccc(Cl)cc2N)CC1`: the Potency result was “inactive”. As to `CNS(=O)(=O)c1cc(C(=O)N2CCC(CCN3C4CCC3CC(n3c(C)nc5ccccc53)C4)(c3cccc(F)c3)CC2)c(Cl)cc1F` (stereo not given), the Potency was 7.7 µM (active). `CCN(CC)CCNC(=O)c1cc(Cl)c(N)cc1OC`: the Potency result is “inactive”. On to `COc1ccc(-c2cc(C(F)F)nn2-c2ccc(S(N)(=O)=O)cc2)cc1F`, for which the Potency result was “inactive”. For the compound `O=C1OC(=O)c2c(Br)c(Br)c(Br)c(Br)c21`, the Potency result is “inactive”. With `CCCCCCOC(=O)CCCCC`, the Potency result was “inactive”. Take `CCCCCCCC/C=C\CCCCCCCC(=O)OCCO`: the Potency result was “inactive”.

Consider `Cc1ccc(S(=O)(=O)NC(=O)NC2CCCCC2)cc1`, for which the Potency entry was “inactive”. Regarding `COc1ccc(-c2cc(=S)ss2)cc1`, the Potency entry is “inactive”. Take `CC1=C2[C@@H]([C@H](C)CC[C@H]2/C=C(\C)C(=O)O)[C@H](O)C1`: the Potency result was “inactive”.

On to `O=C(NC(Cc1cc(=O)[nH]c2ccccc12)C(=O)O)c1ccc(Cl)cc1` (stereo not given), for which the Potency result was “inactive”. To `CC(C)CC(O)CC(C)C` belongs “inactive”; to `COC(=O)c1sccc1S(N)(=O)=O`, “inactive”; to `COc1ccc(C2C(=O)c3ccccc3C2=O)cc1`, “inactive”.

With `O=C(c1ccccc1)C1CCC1`, the Potency entry is “inactive”.

Source of the values: PubChem BioAssay (Tox21).
